The results in this text go back to PubChem BioAssay.

The source made the active and inactive calls.

Experiment [1] relates to Plasmodium falciparum Sir2 (PF13_0152, Sir2A). The experiment is described as follows: Plasmodium falciparum Sir2A binding compounds – biochemical, small-molecule microarray, 635 nm fluorescence, primary screen (AID 1098).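 Note: score merges spot fluorescence intensity with its signal-to-noise ratio.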 Conditions: fluorescence 635 nm, higher = more signal.
Experiment [2] in a line: probe aDKK1 binding to arrayed compounds – biochemical, biotinylated probe, 635/667 nm fluorescence, primary screen (AID 1099).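 Note: score merges 667nm spot fluorescence with signal to noise across triplicate slides.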 Conditions: small-molecule microarray, higher = more signal.
Experiment [3] is described as follows: probe aCHRDL2 binding to arrayed compounds – biochemical, biotinylated probe, 635/667 nm fluorescence, primary screen (AID 1100). The settings on record: small-molecule microarray, higher = more signal.
Experiment [4] is described as follows: change in splice reporter luminescence, either direction, cell-based, HEK293, spliceosome inhibition project, primary screen (AID 1101).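 Note: HEK293 cells carrying a splicing-competent luciferase reporter gene; test concentration not given here.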 The settings on record: HEK293 splicing luciferase reporter, 24 h, higher = more signal, called active from +8 up or from −8 down.
Experiment [5] has as its target Fibroblast growth factor 10 (Homo sapiens) (UniProt O15520). The experiment is described as follows: compounds binding fibroblast growth factor 10 – biochemical, small-molecule microarray, 635 nm fluorescence, primary screen (AID 1102). Conditions: FGF10 binding, fluorescence 635 nm, higher = more signal.
The subject of experiment [6] is glycogen synthase kinase-3 (GSK3A per assay name; protocol says GSK3B). The experiment is described as follows: compounds binding glycogen synthase kinase-3 – biochemical, small-molecule microarray, 635 nm fluorescence, GSK3A, primary screen (AID 1103). Note: the record names both GSK3A and GSK3B. The settings on record: fluorescence 635 nm, higher = more signal.
For experiment [7], the target named is Epidermal growth factor receptor (Homo sapiens) (UniProt P00533). Kind of experiment: compounds binding epidermal growth factor receptor – biochemical, small-molecule microarray, 635 nm fluorescence, primary screen (AID 1104).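 Note: score merges 667 nm emission intensity with spot signal to noise over triplicate slides.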 The settings on record: EGFR binding, higher = more signal.
Chain of Epidermal growth factor receptor (Homo sapiens) (P00533 whole entry, looked up): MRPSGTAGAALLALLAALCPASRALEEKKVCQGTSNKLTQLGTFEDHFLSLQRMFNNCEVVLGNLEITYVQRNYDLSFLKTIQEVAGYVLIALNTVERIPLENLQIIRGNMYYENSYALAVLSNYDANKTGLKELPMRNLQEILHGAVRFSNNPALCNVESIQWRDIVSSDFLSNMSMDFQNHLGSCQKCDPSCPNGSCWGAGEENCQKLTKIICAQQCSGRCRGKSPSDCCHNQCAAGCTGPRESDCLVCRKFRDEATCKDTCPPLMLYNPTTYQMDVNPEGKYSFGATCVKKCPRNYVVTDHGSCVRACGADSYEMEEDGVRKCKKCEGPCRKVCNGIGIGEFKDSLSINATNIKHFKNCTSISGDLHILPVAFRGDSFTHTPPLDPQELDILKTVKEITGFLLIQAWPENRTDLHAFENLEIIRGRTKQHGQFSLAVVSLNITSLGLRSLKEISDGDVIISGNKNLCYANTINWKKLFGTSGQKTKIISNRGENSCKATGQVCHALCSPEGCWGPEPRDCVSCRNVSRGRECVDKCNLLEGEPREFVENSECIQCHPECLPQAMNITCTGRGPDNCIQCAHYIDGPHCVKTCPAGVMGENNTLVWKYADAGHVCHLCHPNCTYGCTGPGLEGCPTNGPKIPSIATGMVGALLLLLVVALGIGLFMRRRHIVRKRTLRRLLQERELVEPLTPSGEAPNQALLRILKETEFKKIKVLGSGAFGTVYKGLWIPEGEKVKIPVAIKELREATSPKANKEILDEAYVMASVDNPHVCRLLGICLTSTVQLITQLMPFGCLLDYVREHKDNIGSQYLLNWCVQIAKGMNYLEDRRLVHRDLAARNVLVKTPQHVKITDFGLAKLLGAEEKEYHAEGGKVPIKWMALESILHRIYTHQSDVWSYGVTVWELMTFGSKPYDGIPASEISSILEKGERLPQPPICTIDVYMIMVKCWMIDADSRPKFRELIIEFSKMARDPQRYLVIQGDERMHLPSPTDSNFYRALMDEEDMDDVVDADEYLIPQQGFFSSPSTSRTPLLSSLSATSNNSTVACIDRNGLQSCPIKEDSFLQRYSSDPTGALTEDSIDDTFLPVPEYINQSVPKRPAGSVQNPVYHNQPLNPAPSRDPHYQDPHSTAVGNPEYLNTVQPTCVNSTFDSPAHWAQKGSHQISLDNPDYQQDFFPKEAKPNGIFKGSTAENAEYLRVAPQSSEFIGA
The target of experiment [8] is Follistatin-related protein 3 (Homo sapiens) (UniProt O95633). Kind of experiment: compounds binding follistatin-related protein 3 – biochemical, small-molecule microarray, 635 nm fluorescence, primary screen (AID 1105).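 Note: score merges emission near 667 nm and signal to noise per printed spot across three slides.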 Conditions: FSTL3 binding, higher = more signal.
Chain of Follistatin-related protein 3 (Homo sapiens) (O95633 whole entry, looked up): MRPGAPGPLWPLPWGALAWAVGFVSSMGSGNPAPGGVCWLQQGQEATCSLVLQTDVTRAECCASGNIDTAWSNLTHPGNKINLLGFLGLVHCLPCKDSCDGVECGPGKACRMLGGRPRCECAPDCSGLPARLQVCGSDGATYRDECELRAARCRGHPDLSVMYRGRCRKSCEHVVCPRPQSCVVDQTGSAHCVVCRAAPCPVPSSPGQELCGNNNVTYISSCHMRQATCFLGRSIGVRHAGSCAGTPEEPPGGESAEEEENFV
Experiment [9] deals with Dickkopf-related protein 1 (Homo sapiens) (UniProt O94907). The experiment is described as follows: small molecules binding DKK1 protein – biochemical, small-molecule microarray, 635 nm fluorescence scan, primary screen (AID 1106).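 Note: score merges emission near 667 nm with signal to noise over three replicate slides.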 Conditions: higher = more signal.
Chain of Dickkopf-related protein 1 (Homo sapiens) (O94907 whole entry, looked up): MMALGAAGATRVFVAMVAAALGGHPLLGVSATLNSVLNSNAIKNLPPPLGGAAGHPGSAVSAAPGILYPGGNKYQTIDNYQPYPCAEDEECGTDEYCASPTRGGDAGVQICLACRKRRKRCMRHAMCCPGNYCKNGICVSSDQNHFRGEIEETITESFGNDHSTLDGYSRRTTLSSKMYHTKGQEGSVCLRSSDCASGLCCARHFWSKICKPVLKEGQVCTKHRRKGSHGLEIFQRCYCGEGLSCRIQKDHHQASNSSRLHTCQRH
For experiment [10], the system named is Inhibin beta A chain (activin A). Kind of experiment: small molecules binding activin A – biochemical, small-molecule microarray, 635 nm fluorescence scan, primary screen (AID 1107).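 Note: mouse activin A protein probed at 4.33 µg/mL on printed slides; score merges bound-protein fluorescence near 667 nm with spot signal-to-noise.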 Conditions: INHBA, higher = more signal.
The subject of experiment [11] is Human papillomavirus type 1a protein E7 (residues 44-93). Kind of experiment: small molecules binding HPV E7 44-93 – biochemical, small-molecule microarray, residues 44-93, 635 nm fluorescence, primary screen (AID 1108).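 Note: E7 fragment applied at 1 µg/mL in TBST for 1 h at 4 C; score combines spot fluorescence with its signal to noise ratio.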 The settings on record: fluorescence 635 nm, higher = more signal.
The nature of experiment [12]: hepatitis C replication reporter changes, two-sided – Huh7 cells, luciferase reporter, HCV replication inhibitor project, primary screen (AID 1109).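 Note: huh7 hepatoma cells harbouring a luciferase neomycin HCV replicon reporter; luciferase luminescence as measure of HCV replicon replication; test concentration not given here.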 Conditions: Huh7 HCV replicon luciferase reporter, 48 h; higher = more signal.
Experiment [13] has as its target Left-right determination factor 2 (Homo sapiens) (UniProt O00292). Kind of experiment: small molecules binding LEFTY2 protein – biochemical, small-molecule microarray, 635 nm fluorescence scan, primary screen (AID 1110). The settings on record: higher = more signal.
The target of experiment [14] is Calmodulin-1 (Homo sapiens) (UniProt P0DP23). Kind of experiment: small molecules binding calmodulin-1 with EGTA – biochemical, small-molecule microarray, Cy5-labelled CALM1, profiling panel (AID 1111).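 Note: labelled calmodulin applied in Tris saline Tween buffer holding calcium plus EGTA and DTT.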 The settings on record: Cy5-CALM1 binding fluorescence, higher = more signal.
For experiment [15] the target is unchanged. Kind of experiment: small molecules binding Ca-loaded calmodulin-1 – biochemical, small-molecule microarray, Cy5-labelled CALM1, plus calcium, artefact control for SMM control-protein annotation, profiling panel (AID 1112).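 Note: score merges spot fluorescence with signal to noise from triplicate slides.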 The settings on record: Cy5-CALM1 binding fluorescence, higher = more signal.
Experiment [16] can be described thus: probe aWnt5a binding to arrayed compounds – biochemical, biotinylated probe, 635/667 nm fluorescence, primary screen (AID 1113).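 Note: score merges 667 nm fluorescence intensity with signal-to-noise per printed feature.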 Conditions: small-molecule microarray, higher = more signal.
Experiment [17] can be described thus: probe aShh binding to arrayed compounds – biochemical, biotinylated probe, 635/667 nm fluorescence, primary screen (AID 1114).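 Note: probe is biotin-labelled aShh protein from a stem cell growth factor screen; measures binding of labelled protein to compounds printed on the slide; score merges feature fluorescence at 667 nm with signal-to-noise.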 The settings on record: small-molecule microarray, higher = more signal.
Experiment [18] in a line: probe aNog binding to arrayed compounds – biochemical, biotinylated probe, 635/667 nm fluorescence, primary screen (AID 1115).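 Note: probe is biotinylated aNog protein used at 0.15 µg/mL for 1 h at 4 C; z-score combines 667 nm fluorescence of each spot with its signal to noise.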 Conditions: small-molecule microarray, higher = more signal.
Experiment [19] addresses Torsin-1A-interacting protein 1 (Homo sapiens) (UniProt Q5JTV8). The experiment is described as follows: compound microarray binding of lysate hLAP1 – cell lysate, small-molecule microarray, COS7 lysate, 635/667 nm fluorescence, primary screen (AID 1116). Conditions: 635 nm fluorescence, higher = more signal.
Experiment [20] addresses Alpha-bungarotoxin (Bungarus multicinctus) (UniProt P60615). Kind of experiment: compounds binding labelled alpha-BTX control protein – biochemical, small-molecule microarray, Alexa647 label, 635/667 nm fluorescence, artefact control for SMM control protein annotation, profiling panel (AID 1117). The settings on record: alpha-BTX-A647 binding fluorescence, higher = more signal.

Chain of Torsin-1A-interacting protein 1 (Homo sapiens) (Q5JTV8 whole entry, looked up): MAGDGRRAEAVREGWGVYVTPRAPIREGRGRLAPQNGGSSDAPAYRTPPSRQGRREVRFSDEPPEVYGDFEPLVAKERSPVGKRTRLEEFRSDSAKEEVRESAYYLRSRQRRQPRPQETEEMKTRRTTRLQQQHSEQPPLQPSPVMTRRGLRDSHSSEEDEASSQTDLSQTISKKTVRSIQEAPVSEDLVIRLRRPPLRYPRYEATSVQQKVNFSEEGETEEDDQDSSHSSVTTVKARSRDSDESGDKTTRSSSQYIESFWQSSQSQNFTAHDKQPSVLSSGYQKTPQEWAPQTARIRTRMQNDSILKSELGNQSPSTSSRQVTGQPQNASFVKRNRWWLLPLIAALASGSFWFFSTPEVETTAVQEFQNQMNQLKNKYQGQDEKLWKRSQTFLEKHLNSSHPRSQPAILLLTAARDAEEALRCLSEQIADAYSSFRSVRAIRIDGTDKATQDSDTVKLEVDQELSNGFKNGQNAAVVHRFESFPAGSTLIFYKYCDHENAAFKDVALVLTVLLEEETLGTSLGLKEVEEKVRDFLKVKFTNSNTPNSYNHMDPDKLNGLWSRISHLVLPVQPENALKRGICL
Chain of Fibroblast growth factor 10 (Homo sapiens) (O15520 whole entry, looked up): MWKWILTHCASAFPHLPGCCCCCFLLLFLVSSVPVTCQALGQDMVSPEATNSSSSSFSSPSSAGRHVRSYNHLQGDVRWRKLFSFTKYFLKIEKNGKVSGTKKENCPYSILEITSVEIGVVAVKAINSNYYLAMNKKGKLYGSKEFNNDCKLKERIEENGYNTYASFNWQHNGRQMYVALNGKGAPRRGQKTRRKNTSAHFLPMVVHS
Chain of Left-right determination factor 2 (Homo sapiens) (O00292 whole entry, looked up): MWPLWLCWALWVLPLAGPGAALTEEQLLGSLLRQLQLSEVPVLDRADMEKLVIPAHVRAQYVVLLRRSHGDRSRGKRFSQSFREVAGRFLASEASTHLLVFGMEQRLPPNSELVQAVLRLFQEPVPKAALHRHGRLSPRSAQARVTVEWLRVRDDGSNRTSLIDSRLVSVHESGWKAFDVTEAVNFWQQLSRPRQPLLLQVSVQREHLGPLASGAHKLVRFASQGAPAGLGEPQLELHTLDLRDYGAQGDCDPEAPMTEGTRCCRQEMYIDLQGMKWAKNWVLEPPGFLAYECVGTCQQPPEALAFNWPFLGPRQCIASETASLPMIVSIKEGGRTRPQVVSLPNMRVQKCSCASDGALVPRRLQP
Chain of Alpha-bungarotoxin (Bungarus multicinctus) (P60615 whole entry, looked up): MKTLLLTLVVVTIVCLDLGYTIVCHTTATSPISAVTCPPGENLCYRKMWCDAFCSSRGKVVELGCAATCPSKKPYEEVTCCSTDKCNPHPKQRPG

With `CCCC[C@@H](O)C1=C(C)C[C@H]2C(=O)N(C)C(=O)[C@H]2[C@H]1CO`, the composite z-score is 1.42 in experiment [1]; -0.372 in experiment [2]; -0.493 in [3]; 0.755 in experiment [5]; 0.349 in [6]; 0.269 in experiment [7]. Also, the composite z-score was 0.229 in experiment [8]; 0.3 in experiment [9]; -0.301 in experiment [10]; 0.276 in experiment [11]; 0.322 in experiment [13]; -0.409 in experiment [14]. For the same compound, the composite z-score in experiment [15] was -0.471; in [16] it was -0.0944; in experiment [17], 0.0141; in experiment [18], 0.185; in experiment [19], 0.0605; in experiment [20], 0.548. Moreover, the z-score is -0.72 (inactive) in experiment [4] and 0.739 in [12].
Turning to `CCCNC(=O)[C@@H]1c2ccccc2C(=O)N(Cc2cc(C(F)(F)F)cc(C(F)(F)F)c2)[C@H]1c1ccc(CO)cc1`, the composite z-score in [1] was 1.23; in [2], 0.829; in [3], 0.803; in [5], 0.238; in experiment [6], 0.459; in experiment [7], -0.112. The composite z-score was 0.268 in experiment [8]; -0.196 in experiment [9]; 0.0686 in experiment [10]; 0.35 in [11]; -0.402 in experiment [13]; 0.394 in [14]. Besides, the composite z-score in [15] is 0.544; in [16], -0.146; in experiment [17], 0.188; in experiment [18], 0.527; in [19] it was 0.238; in experiment [20], 1.22. In addition, the z-score was -0.443 (inactive) in experiment [4] and -0.392 in [12].
As to `COc1ccc(C(=O)Nc2cccc(CN3C(=O)[C@@]4(O[C@@H](CCO)[C@H]([Si](C)(C)c5ccc(OC)cc5)[C@H]4C)c4ccccc43)c2)cc1`, the composite z-score in experiment [1] is 0.775; in [2], 0.481; in [3] it was 0.666; in [5] it was 0.0414; in [6] it was 0.2; in experiment [7], -0.121. Further, the composite z-score was 0.131 in [8]; 0.19 in experiment [9]; 1.49 in experiment [10]; 0.721 in experiment [11]; -0.0057 in experiment [13]; 1.08 in [14]. Moreover, the composite z-score is 1.03 in experiment [15]; -0.0721 in [16]; -0.0146 in experiment [17]; 0.0043 in [18]; 0.0777 in [19]; 0.689 in [20]. Besides, the z-score in [4] is 1.92 (inactive); in experiment [12], -5.15.
`CCOC(=O)C[C@H]1[C@H](OC(=O)c2ccc(C(=O)c3ccccc3)cc2)[C@@H](NC(=O)Cc2ccc(OC)cc2)c2cc(OCCCO)ccc2N1C(=O)Cc1ccc(OC)cc1`: the composite z-score was 0.276 in [1]; 0.676 in experiment [2]; 0.949 in [3]; 0.371 in experiment [5]; 0.283 in experiment [6]; -0.137 in experiment [7]. The composite z-score is 0.321 in [8]; -0.177 in experiment [9]; 0.962 in experiment [10]; 1.06 in [11]; 0.39 in experiment [13]; 1.31 in experiment [14]. In addition, the composite z-score in [15] was 0.655; in [16] it was -0.0643; in experiment [17], -0.156; in experiment [18] it was 1.1; in [19], 0.743; in experiment [20], 0.978. Further, the z-score is -1.52 (inactive) in [4] and -1.06 in experiment [12].
In the case of `C[C@@H](OCc1ccccc1)C1NC(=O)[C@@]23C(=O)N[C@@H](Cc4ccccc4)C2[C@H](C)[C@@]2(C)O[C@H]2C3/C=C/C/C=C\CNC(=O)[C@@H]2CCCN2C1=O` (stereo not given in full), the composite z-score in experiment [1] is -0.381; in [2] it was -0.308; in experiment [3] it was -0.39; in [5], 0.097; in experiment [6] it was -0.616; in [7], -0.324. For the same compound, the composite z-score in experiment [8] was 0.819; in experiment [9], 0.34; in [10], 1.75; in experiment [11] it was -2.3; in [13], -0.0437; in [14], -1.46. The composite z-score in experiment [15] is -1.23; in [16] it was -0.197; in experiment [17], -0.138; in [18], -0.247; in [19], -0.417; in [20], -0.236. In addition, the figures for the z-score in experiment [4] and in [12] were 0.253 (inactive) and -1.06, respectively.
For the compound `C=CCNC(=O)[C@@H]1[C@H]2C(=O)O[C@H](c3ccccc3)[C@H](c3ccccc3)N2[C@H](c2ccc(O)cc2)[C@@]12C(=O)Nc1ccc(C#Cc3ccc(OC)cc3)cc12`, the composite z-score was 0.775 in experiment [1]; 0.74 in [2]; 0.273 in experiment [3]; 0.564 in experiment [5]; 1.26 in experiment [6]; 0.312 in experiment [7]. Further, the composite z-score in [8] turned out to be 0.961; in [9] it was 0.389; in experiment [10], 0.311; in [11], 0.927; in [13], 0.239; in experiment [14], 1.61. The composite z-score in experiment [15] is 0.941; in experiment [16] it was -0.0236; in experiment [17] it was 1.03; in [18] it was -0.274; in experiment [19], 1.02; in [20] it was 2.75. Further, the z-score in [4] is -0.934 (inactive); in [12] it was -2.67.
